Test results: ChEMBL document CHEMBL3988442, “University of Dundee, Small-Polar-MMV Screening Library” (2021)
In all, about 38,000 compounds went through this assay and about 1,200 (3.2%) showed an effect of 50% or more. The median lay at about -58%. The sample holds strong results, similar compounds and a random draw of the others, so the mix is not that of the screen.

These compounds were tested on Plasmodium falciparum (assay: Calibr Malaria Delayed Death Assay SOP). Details: concentration 4.99e-06 (unit not given; other assays of the set use mol/L).
Assay type: functional, organism-based
Parameters: scale not given: in the data most compounds retested in dose-response had high values

Structure (SMILES) | Percent Effect [%]
Nc1nnc(SCc2cc(=O)n3c4c(sc3n2)CCCC4)s1 | -2.534
Cc1cccc(C(=O)N2CCCn3cnc(CN4CCCC4=O)c3C2)n1 | -0.7301
Cc1ccc(S(=O)(=O)N2CCC(O)(CN(C)C)C2)cc1 (centres undefined) | 49.75
COc1ccc(C(O)CN2CC(n3nc(C)cc3C)C2)cc1 (centres undefined) | 47.1
CCS(=O)(=O)N1CCCn2c(nc(CN3CCCC3)cc2=O)C1 | -41.77
COCC1CC2(CCN(Cc3cccc(C#N)c3)CC2)CN1C(C)C.O=C(O)C(F)(F)F.O=C(O)C(F)(F)F (centres undefined) | 72.4
Cc1cc(CNC(=O)NCC(O)c2cccc(C(F)(F)F)c2)no1 (centres undefined) | -35.43
Cc1nc(NCC23CCCN2CCC3)cc(C2CCCNC2)n1 (centres undefined) | -55.92
O=C(NCCn1cccc1)c1c(O)cc(F)cc1F | -181.2
CNc1cc(N2CCCC2CNCc2cccc(C#N)c2)ncn1 (centres undefined) | -40.51
Cc1nn(C)cc1-c1ccnc(N(C)Cc2noc(C(C)C)n2)n1 | -38.19
COc1ccccc1CC(C)CC(=O)NC(C)C (centres undefined) | -116.6
Cc1cc(C(=O)Nc2cccn(Cc3ccc(F)cc3)c2=O)on1 | -10.66
CC(C)C1CCC(N2CCN(CCCS(C)(=O)=O)CC2)CC1 (centres undefined) | 11.68
c1ccc(Cc2noc(CN3CCCCC3Cn3cccn3)n2)cc1 (centres undefined) | -99.91
COc1ccc(CN2CCOC[C@H](Oc3cccnc3)C2)cc1 | -114.4
Cn1c(CN2CCCCCC2)cc(=O)c(O)c1CN1CCCC1 | 59.19
Cc1cnc(NC(=O)CSC2CCc3ccccc3NC2=O)s1 (centres undefined) | -9.765
CCN1CCN(C2CCN(CCOc3ccc(F)cc3)CC2)C1=O | -7.395
c1ncn(CC2CCCN(Cc3noc(C4CC4)n3)C2)n1 (centres undefined) | -140.8
Nc1cc(-c2cc(O)cc(C(=O)O)c2)c2cc[nH]c2n1 | -8.693
CN(C)CC1COCCN1C(=O)C1(c2cccs2)CCCC1.O=CO (centres undefined) | 30.77
CCN1CCN(c2ccc(F)cc2C(C)NCc2ccccn2)CC1 (centres undefined) | 85.11

Structure (SMILES) | Percent Effect [%]
CC[C@H]1CN2CC[C@H]1C[C@@H]2CNCc1ccc(N(C)C)cc1 | 62.75
Cc1cc(C)cc(C(=O)NCCS(=O)(=O)N2CCSCC2)c1 | -110.6
CCN1CCC2(CC1)CC(NC(=O)c1csnn1)c1ccccc1O2.O=C(O)C(F)(F)F (centres undefined) | -39.08
Cc1cccc2nc(CNCc3cccc4c3OCCCO4)cn12 | 46.47
CNC(=O)[C@@]12CCC3(CCN(S(=O)(=O)C4CC4)CC3)[C@@H]1CN(C(C)=O)C2 | -121.6
O=C(N1CCN(CCO)CC1)C1(O)Cc2ccccc2C1 | -7.059
CC(NC1CCN(CCS(C)(=O)=O)CC1)c1ccc(Cl)cc1 (centres undefined) | 56.47
COCCN(CC1CCCN(C2Cc3ccccc3C2)C1)C(=O)CSC (centres undefined) | -1.59
CN(C)CCN(Cc1ccc(Cl)cc1)C(=O)c1ccncc1 | 51.29
O=C(NCc1ccco1)c1cc(N2CC[C@@H](O)C2)ccn1 | -225.7
CCc1cnc(C)nc1N1CCC(Cc2cccc(C(=O)O)c2)C1 (centres undefined) | -30.8
CC(C)c1nn(C)c(Cl)c1CNCC(O)c1cccc(F)c1.Cl (centres undefined) | 81.83
CC(C)c1cc(-c2cnn(C)c2C2CC2)c(C#N)c(N)n1 | -61.18
COCC1CC2(CCN(CC3CC3)CC2)CN1Cc1ccccn1.O=C(O)C(F)(F)F.O=C(O)C(F)(F)F (centres undefined) | 39.61
O=S(=O)(CCN1CCCC1Cn1cccn1)c1ccccc1 (centres undefined) | -24.99
COc1ccc(-c2csc3c2c(N)nc(=O)n3CCN(C)C)cc1 | -27.97
O=C(NCC(O)C1CC1)Nc1cnn(Cc2ccccc2)c1 (centres undefined) | -47.94
CC(=O)N1[C@H](Cn2cncn2)C[C@@H]2CN(CC3CC3)CC[C@@H]21.O=C(O)C(F)(F)F | -11.44
CCNc1ccnc(CN2CCCC2C(=O)Nc2nccs2)c1 (centres undefined) | 94.9
O=C(Cc1ccccc1Cl)NCCN1CCC(c2cccs2)CC1 | 62.17
CC(C)[C@@H]1CN(C(=O)CN(C)Cc2ccccc2)C[C@H]1C(=O)O | -22.97
CNC(=O)CN1CCC(NC2CSCCc3ccccc32)CC1 (centres undefined) | -108
CCS(=O)(=O)N1CCc2cc(C(=O)N(C)C)c(NCC3CC3)nc2CC1 | -99.83

Structure (SMILES) | Percent Effect [%]
CSCC[C@@H](CO)NC(=O)c1sc(-c2ccc(Cl)cc2)nc1C | -102.9
Cc1cccc(C2(C(=O)NCC3CN(C)CCO3)CC2)c1 (centres undefined) | -0.8202
O=C(NCC1CCOC1)c1csc(-c2ccc(F)cc2)n1 (centres undefined) | -133.9
CN(Cc1ccccc1C(F)(F)F)C(C(N)=O)c1ccccc1 (centres undefined) | -32.88
COc1ccccc1C1(CNc2ncc(S(N)(=O)=O)s2)CC1 | -83.98
CCN(CC)C(=O)C1CCN(c2ccc(Cl)cc2C#N)CC1 | -152.7
Cc1cc(CN2CCCC2)cc(Oc2ccc3c(c2)CC(CN)O3)c1 (centres undefined) | 26.4
Cn1cc(CN2CCC3(CCN(c4cnn(C)c4)C3=O)C2)cn1.O=C(O)C(F)(F)F (centres undefined) | -38.46
O=C(NC1CCN(c2cccc(C(F)(F)F)n2)CC1)C1CC1 | -20.01
CN1CCC(N(C)C(=O)Nc2ccc(Cl)cc2)CC1 | -68.4
CCOCC1CN(S(=O)(=O)CC)Cc2cnn(CC3CC3)c21.O=C(O)C(F)(F)F (centres undefined) | -13.24
CN(C)CCN1CCO[C@H]2CN(Cc3ccccn3)C[C@H]21.O=C(O)C(F)(F)F.O=C(O)C(F)(F)F.O=C(O)C(F)(F)F.O=C(O)C(F)(F)F | 8.318
CC(C)[C@H](NC(=O)NC1CCS(=O)(=O)C1)C(=O)NCc1ccc(Cl)cc1 (some centres undefined) | -111.5
Cn1cccc1C(=O)N1C[C@H]2CC[C@@H]1CN(Cc1cscn1)C2 | -15.16
CN1CCN(c2ccccc2NC(=O)NCC[S+](C)[O-])CC1 (centres undefined) | -127.8
O=C1CCCCCN1CCC(=O)N1CCCC(c2ccn[nH]2)C1 (centres undefined) | -59.24
O=C(NCCc1cccs1)NC1CCN(c2ncccn2)CC1 | -296.1
COc1cc(F)ccc1C(C(=O)O)N(C)CCN1CCOCC1 (centres undefined) | 79.89
CN1CCOC(CNC(=O)C2(c3cccc(C(F)(F)F)c3)CCCC2)C1 (centres undefined) | 55.27
O=C(NC[C@H]1OC[C@@H]2CN(Cc3ccco3)CC[C@@H]21)c1cscn1.O=C(O)C(F)(F)F | -201.4
COCC(O)CN(C)c1ccnc2cc(F)ccc12 (centres undefined) | -53.9
CN(C)c1nc(N)nc(CN2CCC(c3ccccc3)CC2)n1 | 80.66
O=C(CN1C=Nc2ccccc2S1(=O)=O)NCc1ccccc1F | -61.62
